Structures are written as SMILES. The list shows a part of the results. Inconclusive results are not listed. Active and inactive are the calls of the source.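 The calls were made as follows: active = compound lowering PGC-1a expression with fitted half-maximal concentration at most twice its top tested dose; inconclusive = flat curve with moderate opposite-direction effect, or poor fit; inactive = the rest.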

The assay can be described thus: hepatocyte PGC-1a gene expression decrease – cell-based, primary mouse hepatocytes, RT-qPCR, cherry-pick, PGC-1a acetylation activator project, dose response (AID 743467).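 Also: 0% = neutral control wells median and 100% = positive control wells median.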 Conditions: PGC-1a mRNA qPCR, forskolin, top dose 26 µM, hits give high values; at 26 µM unless noted. In general terms: Real-time PCR tracks product formation cycle by cycle.
`CCOC(=O)c1c(NC(=O)CSc2cn(CC)c3ccccc23)sc2c1CCC2`: the max activity (PGC-1a expression decrease) was 60.3% (inactive).

Regarding `CCCCC(=O)Nc1ccc(C(=O)NCCCn2ccnc2)cc1`, the max activity (PGC-1a expression decrease) is 68.4% [at 0.011 µM] (inactive).

On to `O=C(NCCC1CCCCN1S(=O)(=O)c1cccs1)C(=O)Nc1ccc(F)cc1F` (centres undefined), for which the max activity (PGC-1a expression decrease) is 63.6% (inactive).

Regarding `Cc1cc(C)c2c(-n3cccc3)c(C(=O)NNS(=O)(=O)c3ccc(F)cc3)sc2n1`, the max activity (PGC-1a expression decrease) was 82.5% [at 8 µM] (inactive).

For the compound `O=S(=O)(NCc1ccccc1Br)c1ccccc1Br`, the max activity (PGC-1a expression decrease) is 65.1% (inactive).

`O=C(NCc1ccccc1)C(c1ccccc1)N(C(=O)c1csnn1)c1ccc(F)cc1` (centres undefined): the max activity (PGC-1a expression decrease) is 114% [at 8 µM] (inactive).

In the case of `CCC(C)(C)n1nnnc1C(c1ccccc1OC)N1CCSCC1` (centres undefined), the max activity (PGC-1a expression decrease) is 74.7% (inactive).

Consider `COc1ccc(-n2nnnc2CNC(=O)c2ccc3ccccc3c2)cc1`, for which the max activity (PGC-1a expression decrease) was 86.6% [at 0.0038 µM] (inactive).

As for `CCOc1ccccc1CN1CCN(C2CCC2)CC1CCO` (centres undefined), the max activity (PGC-1a expression decrease) is 28.9% [at 8 µM] (inactive).

As to `CCOC(=O)c1c(-c2ccc(C)cc2C)csc1NC(=O)CSc1nnnn1C`, the max activity (PGC-1a expression decrease) was 87% [at 8 µM] (inactive).

For the compound `COc1ccc(Nc2nnc(C)c3ccccc23)cc1`, the max activity (PGC-1a expression decrease) is 52.1% (inactive).

Take `Cc1cc(C(=O)NNS(=O)(=O)c2ccccc2C(F)(F)F)nn1C(C)(C)C`: the max activity (PGC-1a expression decrease) was 22.5% [at 0.0012 µM] (inactive).

Turning to `Cc1ccc(OCC(=O)NCCCNC(=O)c2cccnc2)cc1C`, the max activity (PGC-1a expression decrease) was 111% (inactive).

In the case of `CC(C)CCNc1nc(N2CCCC2)c2c(c1C#N)CCN(C)C2`, the max activity (PGC-1a expression decrease) was 56.4% (inactive).

The values are drawn from PubChem BioAssay AID743467 (Broad Institute, 2014).
